Assay results: PubChem BioAssay (NCI)
About 83,000 compounds went through this panel and 20% of them were active in at least one assay; those are over-represented in the sample as a whole.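 The endpoint reported here, percent growth, reads 100 for growth as untreated, 0 for no net growth and -100 for all cells dead.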 The source made the active and inactive calls.

test system: U251 CNS; assay: NCI-60 one-dose screen, 48 h (100 = growth as untreated, 0 = no growth, -100 = all killed); conditions: 10 µM unless noted
Method: Growth inhibition of the U251 human tumor cell line is measured as a screen for anti-cancer activity. Cells are grown in 96 well plates and exposed to the test compound for 48 hours. Compounds are tested at a single concentration, which is 10^-5 M for most compounds. The reported endpoint is percent growth (GI% or GIPRCNT), where numbers from 0 - 100% represent growth inhibition, and numbers from -100% - 0 represent cell death. For example, a value of 40 represents 60% growth inhibition. A value of 0 means no net growth occurred over the course of the experiment. A value of -40 indicates 40% of cells at the beginning of the experiment died by the end of the experiment. A value of -100 means all cells are dead at the end of the experiment.
NCI-60 Human Tumor Cell Lines Screen was performed using the standard one-dose NCI protocol, which is described in more detail at https://dtp.cancer.gov/discovery_development/nci-60/default.htm.
Compounds with GIPRCNT values below 10 were considered active. Activity score was based on GIPRCNT using the following formula: […]
Score is 0 for GIPRCNT values of 100 or above, 50 for GIPRCNT values of 0, and 100 for GIPRCNT values of -100.

Row | SMILES | growth
1 | CCSc1ccnc(N)n1 | 105% (inactive)
2 | C(=C(\C1=NCCN1)n1ccc2ccccc21)/c1ccccc1 | 94.6% (inactive)
3 | Cc1ccc(OCCOCCOCCOc2ccc(C)n(O)c2=S)c(=S)n1O | 31.1% (inactive)
4 | Cc1nc2sc(C(=O)Nc3cccc4ccccc34)c(N)c2cc1C(=O)c1ccccc1 | 22.8% (inactive)
5 | CN(C)c1ccc(/C=C2\C=C(c3nc4ccccc4s3)OC2=O)cc1 | 98.4% (inactive)
6 | Clc1ccc(Nc2nnc(CNc3ccccc3)c3ccccc23)cc1 | 9.66% (active)
7 | COC(=O)c1c2c(c(C)[n+]([O-])c1C)C(=O)C(NCc1ccccc1)=CC2=O | 1.71% (active)
8 | O=C(Nc1ccc(Nc2ccncc2)cc1)c1ccc(Nc2ccnc3ccc([N+](=O)[O-])cc23)cc1 | 95.5% (inactive)
9 | Cc1cccc(N=Nc2cccc(C)c2)c1 | 106% (inactive)
10 | Nc1nc(C(=O)N/N=C/c2ccc(F)cc2)nn1-c1ccc(S(N)(=O)=O)cc1 | 98.4% (inactive)
11 | CCN(CC)CCCC(Cc1ccccc1)Nc1c2ccc(Cl)cc2nc2ccc(OC)cc12 (stereo not given) | 9.64% (active)
12 | CC1(/C=C/c2ccc(-c3ccccc3)cc2)CCn2cnc3ncnc(c32)N1O (stereo not given) | 24.7% (inactive)
13 | CC(O)Cc1c[nH]c(=O)[nH]c1=O (stereo not given) | 95.9% (inactive)
14 | CSc1ccc2c3c(n(CCCn4ccnc4)c(=O)c2c1)-c1ccccc1C3=O | 12.7% (inactive)
15 | N=C(N)c1ccc(-c2ccc(-c3ccccc3)o2)o1 | 10.3% (inactive)
16 | COc1cc(/C=C/C(=O)c2cccc(-n3cc(-c4ccc(Cl)cc4)[nH]c3=O)c2)ccc1O | 32.4% (inactive)
17 | CC(C)(C)c1ccc(S(=O)(=O)Oc2ccc(-c3sc4cc(OS(=O)(=O)c5ccc(C(C)(C)C)cc5)ccc4c3C(=O)c3ccc(OCCN4CCCCC4)cc3)cc2)cc1 | 103% (inactive)
18 | COC12C=C/C(=C(/C(=O)OCc3csc(SC)n3)C(=O)CCCCCCCCC3(OC)C=C/C(=C(/C(=O)OCc4cnc(SC)s4)C(=O)CCCCCCCC1)O3)O2 (stereo not given) | 36.9% (inactive)
19 | Nc1nc(N)c2c(n1)NC(c1cccc(Nc3ccnc4cc(C(F)(F)F)ccc34)c1)CC(c1ccc3c(c1)OCO3)=N2 (stereo not given) | 56.4% (inactive)
20 | N=C(N)c1ccc(-c2ccc(-c3cc(Cl)cc(Cl)c3)s2)s1 | -86.5% (active)

Row | SMILES | growth
21 | Nc1ccc(Br)cc1C(F)(F)F | 109% (inactive)
22 | CCn1cc(C(=O)O)c(=O)c2cc(F)c(N3CCN(CC(=O)Nc4ccccc4)C(C)C3)c(F)c21 (stereo not given) | 102% (inactive)
23 | C=C[C@@]1(C)CC(=O)[C@@H](C(C)(C)c2cn(C)c3ccc(Br)cc23)C[C@@H]1O[Si](C)(C)C(C)(C)C | 97.4% (inactive)
24 | c1ccc(Nc2nc3c(s2)CCc2c[nH]cc2-3)nc1 | 89.6% (inactive)
25 | COC12C=C/C(=C(/C(=O)OCCSc3ccnn3C)C(=O)CCCCCCCCC3(OC)C=C/C(=C(/C(=O)OCCSc4ccnn4C)C(=O)CCCCCCCC1)O3)O2 | -3.32% (active)
26 | CN1C(=O)N2CN3CCCN(C3)CN3C(=S)NC1C23 (stereo not given) | 101% (inactive)
27 | O=C(/C=C/c1ccccc1)c1ccc(-n2cc(CN3CCN(c4cc5c(cc4F)c(=O)c(C(=O)O)cn5C4CC4)CC3)nn2)cc1 | 42.2% (inactive)
28 | COc1ccc(C(=O)Nc2ncc(Cc3ccc(Cl)cc3)s2)cc1 | 25.2% (inactive)
29 | COc1ccc(C2C3=C(COC3=O)N(CCO)c3cc4c(cc32)OCO4)cc1OC (stereo not given) | 97.9% (inactive)
30 | Cc1ccc(S(=O)(=O)N2CCCN(c3nc(-c4ccccc4)nc4nc(-c5ccccc5)oc34)CC2)cc1 | 104% (inactive)
31 | COc1ccc(-c2nc3c(c(-c4ccc(Cl)cc4)nn3-c3ccccc3)c(-c3ccccc3)c2C#N)cc1 | 99.6% (inactive)
32 | Nc1ncnc2c1N=C(c1ccc(F)cc1)CC(c1cccc(Nc3ccnc4cc(Cl)ccc34)c1)N2 (stereo not given) | 66.2% (inactive)
33 | CCOC(=O)NCCCC(=O)NCCc1ccccc1 | 99.6% (inactive)
34 | CS(=O)(=O)Nc1cc(-c2ccc3ncnc(Nc4ccc(F)c(Cl)c4)c3c2)ccc1Cl | 42.4% (inactive)
35 | Cc1c2cnccc2c(C)c2c1c1cc(CO)ccc1n2C | -38.1% (active)
36 | CN1CCN(Cc2ccc(NC(=O)c3cncc(C#Cc4cnc(N)cc4C#N)c3)cc2C(F)(F)F)CC1 | 20.1% (inactive)
37 | Cc1ccc2c(c1)nc(C)n2-c1ncnc2c1CC(C)c1cc(O)ccc1N2C (stereo not given) | 20% (inactive)
38 | C[C@H]1[C@H](C)CC[C@]2(C(=O)NCCNCCN)CC[C@]3(C)C(=CC[C@@H]4[C@@]5(C)CCC(=O)C(C)(C)[C@@H]5CC[C@]43C)[C@H]12 | -28.6% (active)
39 | CN1CC(c2ccc(Br)cc2)C(C(=O)c2ccc(Br)cc2)C12C(=O)Nc1ccccc12 (stereo not given) | 82.3% (inactive)
40 | N[C@@H]1CCC[C@H]1NCCCCN1C(=O)c2cccc3cc([N+](=O)[O-])cc(c23)C1=O | 33.7% (inactive)
